Several values for one entry are separate records, joined by “and”; a condition that tells them apart may be missing. Identical values can stand only once. Results filed as inconclusive are left out. A number with no mark means an inactive call. Activity calls are given as the source filed them. The call rests on the fitted dose curve; in most records, active means well fitted curve in the direction sought with a large enough effect; inconclusive means small, poorly fitted or top-dose-only effect, or another doubt; inactive means no such curve, though single readings can be large; an effect the other way counts as inactive or inconclusive.
What was measured:
[1] = Viability qHTS for spleen associated tyrosine kinase inhibitor (SYKi) drug resistant MV4-11 cells (AID 1963824); settings: SYKi-resistant MV4-11 viability, CellTiter-Glo, 72 h; series mostly up to 45 µM; further: nearly all actives have a fitted effect of over 35% in size
Outline: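 SYK inhibitor-resistant MV4-11 AML cells, 500 per well, added to predispensed compounds and incubated 72 hr at 37 C, 5% CO2. Viability measured by CellTiter-Glo luminescence after 10 min at room temperature.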

[2] = Cellular viability qHTS for adrenocortical cancer (ACC) cell line SW-13 (AID 1963989); settings: SW-13 ACC cells viability, CellTiter-Glo, 48 h; activity (max response): stronger effect = lower value; further: nearly all actives have a fitted effect of over 65% in size;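 on activity (max response): cells grown in serum-free medium with ITS supplement; on the % scale 0 is the no-effect control and ±100 the full control effect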
Outline: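 Viability was read as CellTiter-Glo luminescence after 48 h compound treatment (up to 46 uM final) of SW-13 cells grown serum-free; titration curves were fit with a four-parameter logistic model to give IC50 and efficacy.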

[3] = Cellular viability qHTS for adrenocortical cancer (ACC) cell line NCI-H295R (AID 1963990); settings: CellTiter-Glo ATP luminescence, 48 h; series mostly up to 46.1 µM; further: nearly all actives have a fitted effect of over 60% in size
Outline: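 CellTiter-Glo ATP luminescence, read 48 h after compound addition, measured viability of NCI-H295R adrenocortical cells grown serum-free with ITS. Final concentrations spanned up to 46 uM. Data normalized to DMSO and doxorubicin, fitted for IC50 and maximal response.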
Potency means the concentration at half of the fitted maximal effect.

Compound | Potency [1] | Potency [2] | Potency [3] | activity (max response) [2]
COCCN1CCN(Cc2ccc(-c3n[nH]c4c3C(=O)c3c(NC(=O)NN5CCOCC5)cccc3-4)cc2)CC1 | 0.0209 µM (active) | 0.316 µM (active) | 0.891 µM (active) | 
CCN(c1cc(-c2ccc(CN3CCOCC3)cc2)cc(C(=O)NCc2c(C)cc(C)[nH]c2=O)c1C)C1CCOCC1 | 20.6 µM (active) |  | inactive | -2.62%
CC(C)(C)C(=O)C(Oc1ccc(Cl)cc1)n1ccnc1 (stereo not given) | 20.6 µM (active) |  | inactive | -11.3%
CCC1CCCCN1C(=O)n1ncc(C(O)(c2ccccc2)c2ccccc2)n1 (stereo not given) | 5.25 µM (active) | 15.8 µM (active) | 28.2 µM (active) | 
Cc1ccc(NC(=O)NCc2ccc3c(c2)CN(C2CCC(=O)NC2=O)C3=O)cc1Cl (stereo not given) | 0.0013 µM (active) | 0.0089 µM (active) | 0.0251 µM (active) | 
OC[C@H]1O[C@@H](n2cnc3c(=S)nc[nH]c32)[C@H](O)[C@@H]1O | 1.19 µM (active) | 9.2 µM (active) | 2.31 µM (active) | 
C=CCSCC1Nc2cc(Cl)c(S(N)(=O)=O)cc2S(=O)(=O)N1 (stereo not given) | 10.6 µM (active) |  | inactive | 6.34%
CC1(C)C(N(O)C(=O)Nc2ccc(Cl)cc2)N(c2ccc(Cl)cc2)C(=O)N1CC(=O)N/N=C/C=C/c1ccc([N+](=O)[O-])o1 (stereo not given) | 2.63 µM (active) | 25.1 µM (active) | 20 µM (active) | 
Nc1ncnc2nc[nH]c12 | inactive |  | inactive | 2.49%
CC(=O)Nc1ccc(O)cc1 | inactive |  | inactive | -6.94% and -15.1%

Reference: PubChem BioAssay (NCATS)
